This is a sample that favours compounds with a hit; in the whole collection about 2.4% have one here.
A549 tox – counter-screen for Nrf2 inhibitors: cytotoxicity in A549 cells; A549 ARE-Fluc cells, CellTiter-Fluor viability, 18-24 h; Potency, µM (series often up to 46 µM), for the others: top-dose activity change, negative = cytotoxicity, hits mostly inhibitors; 390,000 compounds, 0.16% hits; AID 504648; also: % is scaled to controls: 0 for no effect and ±100 for the full control effect
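A549 ARE-Fluc cells in 5% FBS OPTI-MEM, 5000 cells/well, rested 2 h then exposed to compounds in concentration-response for 18-24 h at 37 °C. Viability by CellTiter-Fluor fluorescence (Ex 405/Em 525) after 30 min; luciferase luminescence (BugLite, 15 min, RT) read afterwards.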
PINK1 modulator – changes PINK1 expression. PINK1 immunofluorescence, high-content cytometry, 24 h. Potency, µM (titrated, usually from 76.6 µM), for inactives: top-dose activation (PINK1 increase), usual class: activators. 410,000 compounds, 0.2% hits; active = well fitted activation curve with a large enough effect; inconclusive = small, poorly fitted or top-dose-only effect; cell line not stated here; also: % of control where 0% means no effect; nearly all actives have a fitted effect of over 65% in size
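PINK1 protein, normally rapidly degraded, was detected by immunofluorescence after 24 hour compound treatment of a stable cell line. Titration data (5 concentrations) came from laser-scanning cytometry, with CCCP-treated wells as controls.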
Nrf2 block – inhibitors of Nrf2 signaling | A549 ARE-Fluc reporter, luciferase luminescence, 18-24 h | Potency, µM (top dose mostly 46 µM), without a hit: top-dose activity change, negative = inhibition, usual class: inhibitors | 360,000 compounds, 2.1% hits; also: % is scaled to controls: 0 for no effect and ±100 for the full control effect; nearly all actives have a fitted effect of over 60% in size
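Nrf2 activity is the BugLite luminescence, read 15 min after reagent at room temperature, following CellTiter-Fluor cytotoxicity readout (30 min, 37C). Compound titrations were applied for 18-24 h to 5000 A549 ARE_Fluc cells/well in 5% FBS OPTI-MEM.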
Nrf2 activator – Nrf2 pathway activation; 410,000 compounds, 0.31% hits; AREc32 ARE-luciferase reporter (MCF7-derived line), luminescence, 24 h; Potency, µM (top dose mostly 46.1 µM), for inactives: at the highest dose activation, usual class: activators; also: % of control where 0% means no effect; nearly all actives have a fitted effect of over 65% in size
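AREc32_Fluc, 1000 cells/well, OPTI-MEM + 5% FBS, o/n 37 deg C 5% CO2; 23 nL cpd by pin tool, 24 hr; Steady-Glo 30 min RT, luminescence.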
Epigenetic reg – derepresses silenced GFP reporter in murine cells. murine LDR cells, GFP reporter derepression, 30 h. Potency, µM (series often up to 53.9 µM), for inactives: at the highest dose GFP activation, hits mostly activators. 280,000 compounds, 0.2% hits. AID 1865; also: % of control where 0% means no effect; nearly all actives have a fitted effect of over 60% in size
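Murine LDR cells bearing a silenced CMV-driven GFP reporter were exposed to compound for 30 h at 37 C. After PBS washes, GFP-positive cells (20-120 um objects) counted by laser-scanning microplate cytometry.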
Starred values were filed as active, the others as inactive; ? = inconclusive; nt = no result given; [ ] = another dose, or the depositor's remark. Unless noted, calls follow the shape of the dose curve; as a rule, active = well fitted curve in the direction sought with a large enough effect; inconclusive = small, poorly fitted or top-dose-only effect, or another doubt; inactive = no such curve, though single readings can be large; an effect the other way counts as inactive or inconclusive. Potency is read from the fitted curve at half-maximal effect.

SMILES	A549 tox	PINK1 modulator	Nrf2 block	Nrf2 activator	Epigenetic reg
COC(=O)C1CCN(Cc2ccc3c(c2)CN(C(=O)C(C)N2CCOCC2)CCO3)CC1 (configuration not stated)	nt	1%	nt	nt	nt
COc1ccc(NC(=O)CSc2ncccc2C(=O)OC(C)C)cc1OC	1%	2%[38.3 µM]	9.2µM*	2%	14%
O=C(Cn1cc(CNCc2ccccc2)nn1)Nc1cc(C(F)(F)F)ccc1Cl	-2%	nt	10%	nt	nt
CC(C)=CCC/C(C)=C/CO/N=C1/C[C@@H](O)[C@@H](O)[C@@H]2[C@@H]3C(=O)N(C[C@@H]4CCCO4)C(=O)[C@H]3CC[C@H]12	nt	nt	nt	nt	0%[10.1 µM]
Cc1ccc(-n2[nH]c3c4c(ccc3c2=O)C(=O)c2ccccc2C4=O)cc1	4%	1%	3%	1%	-1%
CCN(CC)S(=O)(=O)c1ccc2oc(SCC(=O)NC3CC3)nc2c1	2%	4%	17%	4%	nt
Cc1cc2c(s1)c1cnn(Cc3ccc(C(=O)O)cc3)c(=O)c1n2C	1%	nt	4%	nt	nt
COc1ccc(CN(Cc2ccccc2)C(=O)c2ccc(NC(C)=O)cc2)cc1COc1ccc(NC(C)=O)cc1	-4%	1%	?	nt	nt
CC(C)(CO)NC(=O)c1cnn(-c2ncc3c(n2)-c2ccccc2CC3)c1C1CC1	nt	-1%	nt	nt	nt
COc1ccc(Nc2sc(C(=O)c3ccc(Cl)cc3)c(N)c2C(=O)Nc2ccccc2OC)cc1	-19%	16µM*	?	3%	4%
O=c1[nH]c(=O)n(Cc2ccco2)c2c1C(C(F)(F)F)(C(F)(F)F)N=C(CCC1CCCCC1)N2	-6%	nt	-4%	0%	?
Cc1ccc(C(=O)OCc2c(C)noc2C)cc1NC(=O)c1ccco1	-5%	0%	11%	4µM*	-2%
O=C(Nc1ccccc1-c1cn2c(CN3CCNCC3)csc2n1)c1cnc2ccccc2n1	nt	-1%	nt	nt	nt
CCCN1C(C(=O)c2ccccc2)=C(OC(=O)c2ccc(C)cc2)c2ccccc2S1(=O)=O	?	0%	23µM*	-2%	0%
CCOc1cccc(/C=C2\NC(=S)N(c3ccccc3)C2=O)c1O	-3%	5%	0%	11µM*	1%
CC(C)OC(=O)NC(C)(C)COC(=O)Nc1cccc(Cl)c1	-26%	2%[38.3 µM]	10µM*	2%	-2%
COCc1c(C(=O)N2CCN(C(C)C)CC2)cnn1-c1nccc(-c2cc(C)sc2C)n1	nt	-1%	nt	nt	nt
Fc1ccc(C(NCCc2ccccc2)c2nnc(-c3ccccc3Cl)o2)cc1 (configuration not stated)	1%	6%	-5%	8%	1%
CCC(C)N1C(=O)/C(=C/c2c(NCCCOC(C)C)nc3c(C)cccn3c2=O)SC1=S (configuration not stated)	?	11%	-4%	0%	3.2µM*
O=C1C=C(NCCc2cc(Br)c(O)c(Br)c2)C(=O)c2ncccc21	23µM*	?	?	?	nt
COc1ccc(NC(=O)CCC(=O)c2cccs2)cc1S(=O)(=O)Nc1ccc(Cl)cc1	-1%	4%	8%	0%	0%
CCCCCCn1c(N2CCN(c3ccccc3)CC2)nc2c1c(=O)[nH]c(=O)n2C	?	-1%	21µM*	2%	-1%
Cc1nc(C)n(CC(=O)NCC2Cc3cc(-c4ccsc4)cc(Cl)c3O2)n1 (configuration not stated)	nt	1%	nt	nt	nt
CC(C)[C@H](NC(=O)c1ccccc1Cl)C(=O)Nc1nc(-c2ccccn2)cs1	-27%	5%	15µM*	0%	1%
CCn1c(C)cc(/C=C2\NC(=O)N(CC(=O)Nc3ccc(F)cc3)C2=O)c1C	1%	1%	?	4%	25µM*
SMILES	A549 tox	PINK1 modulator	Nrf2 block	Nrf2 activator	Epigenetic reg
NCCCCNc1ncnc2ccc(-c3ccc4c(c3)OCO4)cc12	17%	nt	0%	nt	nt
O=C(Nc1nnc(-c2ccco2)o1)c1ccc([N+](=O)[O-])s1	?	2%	21µM*	2%	2%
Cc1ccc2cccc(NC(=O)c3ccc(-c4cccc(Cl)c4Cl)o3)c2n1	0%	0%	3%	1%	0%
CCOC(=O)Cc1ccc(NS(=O)(=O)c2ccc(SC)cc2)cc1	-8%	-3%	?	1%	-3%
Cc1cc(N/N=C/c2cccc(Cl)c2)nc(-n2nc(C)cc2C)n1	-21%	12%	16µM*	0%	2%
CCc1ccc(/C=C\C(=O)N2CCc3ccccc3C2)cc1	-3%	0%	?	3%	0%
Cc1ccc(-n2nc3c(=O)n(C(C)C(=O)NCCc4cccs4)nc(C)c3c2C)cc1 (configuration not stated)	-12%	3%	12µM*	3%	nt
COc1ccc(-c2noc(CCC(=O)Nc3ccc(C(F)(F)F)cc3)n2)cc1	-6%	0%	18µM*	0%	0%
COc1cccc(C(=O)Nc2ccncc2)c1OC	-4%	-1%	23µM*	0%	nt
COc1ccc2cc(CCNC(=O)c3cc4ccccc4o3)c(=O)[nH]c2c1	-11%	3%	10µM*	0%	nt
CCOC(=O)CN1C(=O)S/C(=C/c2ccc(N3CCCCC3)o2)C1=O	-1%	16%	8%	0%	?
CC(C)CNC(=O)COC(=O)C1c2ccccc2Oc2ccccc21	1%	0%	2%	0%	nt
CC1=C(C(=O)OC2CCCCCC2)C(c2ccc(Cl)cc2)CC(=O)N1 (configuration not stated)	1%	3%	?	0%	6%
O=C(c1cccnc1)C1CCCN(Cc2ccc3c(c2)CN(C(=O)c2cccs2)CCO3)C1 (configuration not stated)	nt	0%	nt	nt	nt
O=C(N[C@@H]1c2ccccc2C2(CCN(C(=O)c3cc4ccccc4oc3=O)CC2)[C@H]1O)c1cccnc1	nt	1%	nt	nt	nt
Cc1c(Cl)cccc1NC(=O)N1CCCN(c2nc(-c3ccccc3)ns2)CC1	-2%	4%	21µM*	2%	0%
CS(=O)(=O)c1cc([N+](=O)[O-])c(Sc2nc3ccccc3[nH]2)c([N+](=O)[O-])c1	23µM*	0%[38.3 µM]	nt	?	-4%
CC(=O)NCCc1nc2ccccc2n1CCCCOc1ccc(Cl)cc1	2%	7%	?	7%	0%
Cc1ccc(NC(=O)C2CCCN(c3ncnc4onc(C)c34)C2)cc1Cl (configuration not stated)	?	-2%	13µM*	2%	0%
O=C(C[n+]1cccc2cc(Cl)ccc21)c1cccc([N+](=O)[O-])c1	nt	2%	nt	nt	nt
COc1ccc(Cl)cc1NC(=O)c1ccco1	1%	3%	nt	5µM*	0%
O=C(CCC(=O)Nc1ccc(Cl)cc1Cl)N/N=C/c1ccc([N+](=O)[O-])o1	-22%	?	18µM*	21%	-1%
CCc1ccc(C(=O)c2cn(CC(=O)Nc3ccc(OC)c(Cl)c3)c3nc(C)ccc3c2=O)cc1	0%	9%	-2%	0%	16µM*
O=C(O)c1cc(S(=O)(=O)Nc2cccc(F)c2)ccc1Cl	nt	nt	nt	nt	2%
